In PubChem BioAssay (Tox21):
Results filed as inconclusive are left out. Calls of active or inactive are those of the source. Unless noted, calls come from the whole dose curve; as a rule, active = well fitted curve in the direction sought with a large enough effect in the repeat runs; inconclusive = weak or mixed curves; inactive = no such curve, though single readings can be large; an effect the other way counts as inactive or inconclusive.

Key:
[1] = A CellTox Green Cytotoxicity Assay to monitor cytotoxicity in HEK293 cells - 32 hour (AID 1224881); note: nearly all actives have a fitted effect of over 40% in size
In short: (§1)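 Cytotoxicity was tracked continuously in HEK293 cells by a DNA-binding dye excluded from viable cells. Compounds were transferred in DMSO 5 h after seeding; fluorescence was recorded at intervals up to 40 h.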

[2] = A CellTox Green Cytotoxicity Assay to monitor cytotoxicity in HepG2 cells - 0 hour (AID 1224882); note: nearly all actives have a fitted effect of over 35% in size
In short: (§2)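 Real-time, homogeneous cytotoxicity readout: dead-cell DNA staining by CellTox Green in HepG2 monolayers, fluorescence measured at timed intervals up to 40 h of continuous compound exposure.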

[3] = A CellTox Green Cytotoxicity Assay to monitor cytotoxicity in HepG2 cells - 32 hour (AID 1224883); note: nearly all actives have a fitted effect of over 50% in size
In short: as §2

[4] = A CellTox Green Cytotoxicity Assay to monitor cytotoxicity in HEK293 cells - 8 hour (AID 1224884); note: nearly all actives have a fitted effect of over 35% in size
In short: as §1

[5] = qHTS RealTime-Glo MT Cell Viability Assay in HepG2 cells - 16 hour (AID 1224885); note: nearly all actives have a fitted effect of over 50% in size
In short: (§3)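 Viability was tracked continuously by NanoLuc luminescence from prosubstrate reduced by living HepG2 cells, at successive time points over 40 h of compound exposure. Cells with reagent were preincubated 5 h at 37 °C before compound addition.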

[6] = qHTS RealTime-Glo MT Cell Viability Assay in HEK293 cells - 24 hour (AID 1224886); note: top concentration of the series differs between compounds; nearly all actives have a fitted effect of over 50% in size
In short: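 Viability tracked continuously by luminescence as live cells reduce a prosubstrate for NanoLuc; HEK293 cells preincubated 5 h, compound-treated at 37 C, and read at 0, 8, 16, 24, 32 and 40 h.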

[7] = qHTS RealTime-Glo MT Cell Viability Assay in HEK293 cells - 8 hour (AID 1224887); note: top concentration of the series differs between compounds; nearly all actives have a fitted effect of over 50% in size
In short: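 Nonlytic bioluminescent viability monitoring. HEK293 at 600 cells/well with reagent; 5 h settle; compound transfer by pintool; plates held at 37 C and read at set time points.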

[8] = qHTS RealTime-Glo MT Cell Viability Assay in HepG2 cells - 0 hour (AID 1224889); note: nearly all actives have a fitted effect of over 50% in size
In short: as §3

[9] = A CellTox Green Cytotoxicity Assay to monitor cytotoxicity in HepG2 cells - 8 hour (AID 1224890); note: nearly all actives have a fitted effect of over 45% in size
In short: as §2

[10] = qHTS assay to identify small molecule antagonists of the estrogen receptor alpha (ER-alpha) signaling pathway using the BG1 cell line in the presence of 0.1 nM 17-beta-estradiol - cell viability counter screen (AID 1259241); note: nearly all actives have a fitted effect of over 40% in size
In short: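 In this screen, hormone-deprived VM7Luc4E2 cells were seeded at 4,000 per well, dosed with compound and 0.1 nM estradiol final, and incubated 22 hr at 37C and 5% CO2; fluorogenic live-cell protease signal reported viability.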

[11] = qHTS assay to identify small molecule antagonists of the androgen receptor (AR) signaling pathway using the MDA cell line in the presence of 0.5 nM R1881 - cell viability counter screen (AID 1259242); note: nearly all actives have a fitted effect of over 45% in size
In short: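 Cytotoxicity toward MDA-kb2 cells is measured by CellTiter-Fluor live-cell protease fluorescence after 16 hr compound exposure at 37C in the presence of 0.5 nM R1881 stimulator.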

[12] = molecular target: Estrogen receptor (Homo sapiens) (UniProt P03372); assay: qHTS assay to identify small molecule antagonists of the estrogen receptor alpha (ER-alpha) signaling pathway using the BG1 cell line in the presence of 0.1 nM 17-beta-estradiol (AID 1259244); note: nearly all actives have a fitted effect of over 50% in size
Chain of Estrogen receptor (Homo sapiens) (P03372 whole entry, looked up): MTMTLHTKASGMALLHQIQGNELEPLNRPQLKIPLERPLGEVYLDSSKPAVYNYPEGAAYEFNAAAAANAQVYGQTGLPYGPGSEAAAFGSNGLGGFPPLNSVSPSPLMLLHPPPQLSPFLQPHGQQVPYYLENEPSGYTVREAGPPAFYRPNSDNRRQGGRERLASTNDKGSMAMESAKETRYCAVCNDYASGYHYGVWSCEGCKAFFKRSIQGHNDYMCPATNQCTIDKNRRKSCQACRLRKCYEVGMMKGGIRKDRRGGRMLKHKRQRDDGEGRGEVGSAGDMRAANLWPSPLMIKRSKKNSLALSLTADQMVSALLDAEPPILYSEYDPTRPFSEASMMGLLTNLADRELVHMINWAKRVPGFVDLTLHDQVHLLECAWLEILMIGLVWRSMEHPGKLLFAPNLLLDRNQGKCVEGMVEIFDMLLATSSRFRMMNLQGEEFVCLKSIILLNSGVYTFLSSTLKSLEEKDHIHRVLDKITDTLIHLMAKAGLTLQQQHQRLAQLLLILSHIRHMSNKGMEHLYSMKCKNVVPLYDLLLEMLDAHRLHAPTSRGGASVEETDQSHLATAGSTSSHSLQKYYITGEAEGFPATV
In short: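 After 5 days in hormone-depleted medium (charcoal-stripped serum, no phenol red), VM7Luc4E2 cells were seeded, incubated 24 h, then co-treated with compound and 0.1 nM (final) estradiol for 22 h before luminescence detection.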

[13] = qHTS assay to identify small molecule phospholipidosis (PLD) inducers (AID 1259344; active = well fitted curve in the direction sought with a large enough effect; an effect the other way counts as inactive or inconclusive)
In short: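 Fluorescent phospholipid staining (LipidTOX Red) measured by automated microscopy in fixed HepG2 cells after 24 h treatment; nuclei counterstained with Hoechst 33342; amiodarone as reference inducer.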

[14] = qHTS assay to identify small molecule HDAC inhibitors (AID 1259364); note: top concentration of the series differs between compounds; nearly all actives have a fitted effect of over 45% in size
In short: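 Homogeneous cell-based luminescent assay of endogenous class I/II HDAC activity; HCT-116 cells, 2 h compound exposure, 30 min HDAC-Glo development at RT.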

[15] = qHTS assay to identify small molecule HDAC inhibitors - cell viability counter screen (AID 1259365)
In short: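 Measured quantity is CellTiter-Glo luminescence from wild-type HCT-116 cells after compound incubation of 2hr at 37C, 5% CO2; reagent developed 30min at room temperature.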

[16] = qHTS assay to identify small molecule agonists of the sonic hedgehog signaling (Shh) pathway - cell viability counter screen (AID 1259366); note: nearly all actives have a fitted effect of over 50% in size
In short: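 In quantitative high-throughput format, 3T3 Gli1-Luc cells were exposed to compounds for 24hr and multiplexed for viability using CellTiter-Fluor, incubated 1hr at 37C before the fluorescence read.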

[17] = qHTS assay to identify small molecule antagonists of the sonic hedgehog signaling (Shh) pathway - cell viability counter screen (AID 1259367); note: nearly all actives have a fitted effect of over 55% in size
In short: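 Using CellTiter-Fluor, viability of Gli1-Luc reporter 3T3 cells is read by fluorescence in the wells used for the Shh luciferase assay. Treatment lasts 23 hr with conditioned medium, then reagent 1 hr at 37C.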

[18] = qHTS assay to identify small molecule agonists of the sonic hedgehog signaling (Shh) pathway (AID 1259368; calls by dose curve;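 note: NIH/3T3-derived 3T3Gli1-Luc cells carrying a stable Gli1-driven firefly luciferase reporter; series mostly up to about 92 µM; nearly all actives have a fitted effect of over 15% in size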)
In short: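 Steps: seed 3T3 Gli1-Luc cells, incubate 4 hr at 37 C, pin-transfer compounds in DMSO alongside a positive control, incubate 24 hr, add luciferase detection reagent, wait 30 min at room temperature, read luminescence.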

[19] = A CellTox Green Cytotoxicity Assay to monitor cytotoxicity in HEK293 cells - 16 hour (AID 1224888); note: nearly all actives have a fitted effect of over 35% in size
In short: as §1

[20] = molecular target: Androgen receptor (Homo sapiens) (UniProt P10275); assay: qHTS assay to identify small molecule antagonists of the androgen receptor (AR) signaling pathway using the MDA cell line in the presence of 0.5 nM R1881 (AID 1259243); note: nearly all actives have a fitted effect of over 50% in size
Chain of Androgen receptor (Homo sapiens) (P10275 whole entry, looked up): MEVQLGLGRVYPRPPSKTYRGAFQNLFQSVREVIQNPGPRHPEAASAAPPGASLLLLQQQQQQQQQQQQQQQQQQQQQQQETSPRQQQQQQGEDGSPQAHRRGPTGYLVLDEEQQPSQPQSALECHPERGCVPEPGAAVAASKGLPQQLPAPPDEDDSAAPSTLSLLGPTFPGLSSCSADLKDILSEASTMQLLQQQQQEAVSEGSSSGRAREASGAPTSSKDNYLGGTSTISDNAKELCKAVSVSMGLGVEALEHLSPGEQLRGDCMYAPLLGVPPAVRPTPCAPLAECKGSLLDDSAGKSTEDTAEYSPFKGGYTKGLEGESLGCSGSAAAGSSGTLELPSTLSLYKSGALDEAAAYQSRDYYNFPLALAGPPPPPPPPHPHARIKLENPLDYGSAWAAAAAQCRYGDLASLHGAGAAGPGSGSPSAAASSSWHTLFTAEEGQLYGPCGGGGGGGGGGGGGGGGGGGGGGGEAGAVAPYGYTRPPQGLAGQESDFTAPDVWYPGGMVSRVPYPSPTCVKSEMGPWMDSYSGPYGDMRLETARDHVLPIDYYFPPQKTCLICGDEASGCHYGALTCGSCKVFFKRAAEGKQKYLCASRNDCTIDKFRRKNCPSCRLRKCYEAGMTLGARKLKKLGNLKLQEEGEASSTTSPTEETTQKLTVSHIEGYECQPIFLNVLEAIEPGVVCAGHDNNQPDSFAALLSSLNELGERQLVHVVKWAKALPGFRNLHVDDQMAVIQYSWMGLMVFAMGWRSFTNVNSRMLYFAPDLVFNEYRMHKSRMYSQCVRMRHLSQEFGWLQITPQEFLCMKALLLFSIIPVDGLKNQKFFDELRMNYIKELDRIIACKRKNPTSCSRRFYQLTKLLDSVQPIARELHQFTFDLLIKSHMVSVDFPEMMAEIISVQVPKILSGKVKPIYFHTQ
In short: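 Steps: seed MDA-kb2 cells, incubate 5 hr at 37C; pin-transfer compounds in DMSO; add R1881 to 0.5 nM final; incubate 16 hr; add ONE-Glo, wait 30 min at room temperature; read luminescence.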
% is set by controls: 0 for no effect and ±100 for the full control effect.

NCC(=O)CCC(=O)O
inactive: Potency [1] | Potency [2] | Potency [3] | Potency [4] | Potency [5] | Potency [6] | Potency [7] | Potency [8] | Potency [9] | Potency [10] | Potency [11] | Potency [12] | Potency [13] | Potency [14] | Potency [15] | Potency [16] | Potency [17] | outcome [18]

COC(C)(C)CCO
inactive: Potency [1] | Potency [2] | Potency [3] | Potency [4] | Potency [5] | Potency [6] | Potency [7] | Potency [19] | Potency [8] | Potency [9] | Potency [10] | Potency [11] | Potency [14] | Potency [16] | Potency [17] | outcome [18]

O=S(c1cc(Cl)cc(Cl)c1O)c1cc(Cl)cc(Cl)c1O
inactive: Potency [1] | Potency [2] | Potency [3] | Potency [4] | Potency [5] | Potency [6] | Potency [7] | Potency [8] | Potency [9] | Potency [10] | Potency [11] | Potency [20] | Potency [12] | Potency [13] | Potency [14] | Potency [15] | Potency [17] | outcome [18]

Cc1ccc(C(C)OC(=O)C2(C)CCC(C(=O)O)C2(C)C)cc1 (centres undefined)
inactive: Potency [1] | Potency [2] | Potency [3] | Potency [4] | Potency [5] | Potency [6] | Potency [7] | Potency [8] | Potency [10] | Potency [11] | Potency [14] | Potency [15] | Potency [16] | Potency [17] | outcome [18]

O=C(O)CNCC(=O)O
inactive: cytotoxicity increase [1] 4.03% [at 6.97 µM] | cytotoxicity [2] -10.6% [at 6.97 µM] | cytotoxicity increase [3] -4.58% [at 6.97 µM] | cytotoxicity increase [4] -1.38% [at 6.97 µM] | activity change, negative = cytotoxic [5] -0.86% [at 6.97 µM] | activity change, negative = cytotoxicity [6] -8.06% [at 6.97 µM] | activity change, negative = cytotoxicity [7] -7.77% [at 6.97 µM] | activity change, negative = cytotoxicity [8] -5.44% [at 6.97 µM] | activity change, negative = cytotoxicity [10] 0.833% [at 8.39 µM] | viability change, negative = cytotoxic [11] -0.633% [at 8.39 µM] | activity, negative = inhibition [20] -3.67% [at 8.39 µM] | activity change, negative = inhibition [12] -6.61% [at 8.39 µM] | activity change, negative = inhibition [14] 10.7% [at 8.39 µM] | activity change, negative = cytotoxicity [15] -5.53% [at 8.39 µM] | viability change, negative = cytotoxic [16] 1.7% [at 8.39 µM] | viability change, negative = cytotoxic [17] 3.32% [at 8.39 µM] | activity change [18] 0.375% [at 8.39 µM]

O=C(CS)Nc1ccccc1
inactive: Potency [1] | Potency [2] | Potency [3] | Potency [4] | Potency [5] | Potency [6] | Potency [7] | Potency [19] | Potency [8] | Potency [10] | Potency [11] | Potency [12] | PLD induction [13] 0.942% [at 7.66 µM] | Potency [14] | Potency [15] | Potency [16] | Potency [17] | outcome [18]

CN1CCN(C(c2ccccc2)c2ccccc2)CC1
inactive: Potency [1] | Potency [2] | Potency [3] | Potency [4] | Potency [5] | Potency [6] | Potency [7] | Potency [19] | Potency [8] | Potency [10] | Potency [11] | Potency [20] | Potency [12] | Potency [13] | Potency [14] | Potency [15] | outcome [18]
